Compound activity deposited in PubChem BioAssay by National Center for Advancing Translational Sciences (NCATS).
Sampled rows, rich in hits. Any-hit rate of the full collection: about 2.4%.
Epigenetic derep: Quantitative High-Throughput Screen for Regulators of Epigenetic Control; Potency, µM (highest dose often 53.9 µM), for the others: at the highest dose GFP activation, actives largely listed as activators; murine LDR cells, GFP reporter derepression, 30 h; AID 1865, 2009; actives 0.2% (n = 280,000); note: % of control where 0% means no effect; nearly all actives have a fitted effect of over 60% in size
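Derepression of a silenced CMV-GFP reporter in murine LDR cells is scored by enumerating GFP-positive cells with a laser-scanning microplate cytometer after 30 hours of treatment at 37 C.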
A549 tox: Nrf2 qHTS screen for inhibitors: counterscreen for cytotoxicity; Potency, µM (series often up to 46 µM), without a hit: top-dose activity change, negative = cytotoxicity, most hits filed as inhibitors; actives 0.16% (n = 390,000); A549 ARE-Fluc cells, CellTiter-Fluor viability, 18-24 h; note: % is set by controls: 0 for no effect and ±100 for the full control effect
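A549 ARE-Fluc cells in 5% FBS OPTI-MEM, 5000 cells/well, rested 2 h then exposed to compounds in concentration-response for 18-24 h at 37 °C. Viability by CellTiter-Fluor fluorescence (Ex 405/Em 525) after 30 min; luciferase luminescence (BugLite, 15 min, RT) read afterwards.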
PINK1 expr mod: A Quantitative High throughput Screen to Identify Chemical Modulators of PINK1 Expression; actives 0.2% (n = 410,000); PINK1 immunofluorescence, high-content cytometry, 24 h; Potency, µM (top dose mostly 76.6 µM), inactives show at the highest dose activation (PINK1 increase), most hits filed as activators; active = well fitted activation curve with a large enough effect; inconclusive = small, poorly fitted or top-dose-only effect; cell line not stated here; note: % of control where 0% means no effect; nearly all actives have a fitted effect of over 65% in size
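A stable cell line was treated with compounds at 5 concentrations for 24 hours, with CCCP as control. PINK1 levels and mitochondrial localization were measured by immunofluorescence with mitochondrial, cell and nuclear markers after fixation, read by laser-scanning cytometry.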
Nrf2 block: Nrf2 qHTS screen for inhibitors; A549 ARE-Fluc reporter, luciferase luminescence, 18-24 h; Potency, µM (top dose mostly 46 µM), inactives show top-dose activity change, negative = inhibition, actives largely listed as inhibitors; actives 2.1% (n = 360,000); AID 504444, 2011; note: % is set by controls: 0 for no effect and ±100 for the full control effect; nearly all actives have a fitted effect of over 60% in size
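In this cell-based qHTS, ARE-driven firefly luciferase in A549 cells reports Nrf2 activity; the luminescent signal after BugLite lysis is the measured value, with a prior CellTiter-Fluor read for cell health.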
Nrf2 ARE act: qHTS of Nrf2 Activators | Potency, µM (highest dose often 46.1 µM), inactives show top-dose activation, usual class: activators | AREc32 ARE-luciferase reporter (MCF7-derived line), luminescence, 24 h | actives 0.31% (n = 410,000); note: % of control where 0% means no effect; nearly all actives have a fitted effect of over 65% in size
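AREc32 cells carrying an ARE-driven firefly luciferase reporter were seeded at 1000 cells/well in OPTI-MEM with 5% FBS, then exposed to compound for 24 hr at 37 deg C. Luminescence was read with Steady-Glo after 30 min at RT.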
The depositor's hits bear a star; ? = inconclusive; nt = no result given; ! = a repeat was not active; [ ] = another dose, or the depositor's remark. Unless noted, calls come from the whole dose curve; as a rule, active = well fitted curve in the direction sought with a large enough effect; inconclusive = small, poorly fitted or top-dose-only effect, or another doubt; inactive = no such curve, though single readings can be large; an effect the other way counts as inactive or inconclusive. Potency is the fitted concentration of half-maximal effect.

SMILES | Epigenetic derep | A549 tox | PINK1 expr mod | Nrf2 block | Nrf2 ARE act
CN1C(=O)/C(=C\c2ccccc2)Sc2ccc(C(=O)N3CCN(c4ccccn4)CC3)cc21 | -2% | nt | nt | nt | nt
CCc1ccc(NC(=O)C(C)OC(=O)c2ccc(NS(=O)(=O)c3ccc(C)c([N+](=O)[O-])c3)cc2)cc1 (stereo unspecified) | -1% | ? | 45µM* | 21µM* | 3%
O=C(NCC1OCCc2ccccc21)c1ccc(NC(=O)c2ccccc2Cl)cc1 (stereo unspecified) | 0% | 2% | 0% | 21µM* | 0%
COc1ccc(-n2nc3c(N4CCCC(C(=O)NCc5ccc(C)cc5)C4)nnc(C)c3c2C)cc1 (stereo unspecified) | 0% | ? | 3% | nt | 6%
CCOc1ccc(NC(=O)CSc2nnc3c(n2)[nH]c2ccc(S(=O)(=O)N4CCCCC4)cc23)cc1 | nt | 1% | 10% | 0% | nt
COc1ccc(-c2ccnc3nc(-n4cccc4)nn23)cc1 | -4% | -9% | -2%[38.3 µM] | ? | 1%
O=C(CC(C(=O)O)n1ccnc1)c1ccc(Cl)cc1 (stereo unspecified) | nt | nt | 0% | nt | nt
CCCn1nc(C(=O)Nc2ccc3nc(N4CCOCC4)sc3c2)ccc1=O | nt | -14% | -2% | 21µM* | 3%
CCOc1ccc2nc(N3CCC(C(=O)N4CCN(c5ccccn5)CC4)CC3)sc2c1 | -1% | -18% | 8% | 16µM* | 3%
CCNc1ccc2noc3c2c1C(=O)c1ccccc1-3 | 9% | ? | 14%[38.3 µM] | 21µM* | 5%
O=C(c1ccc(Cn2c(=O)[nH]c3ccccc3c2=O)cc1)N1CCN(c2ccc(F)cc2)CC1 | -1% | -8% | -3% | 10µM* | 0%
Cc1cccc(C(=O)NCc2nc(-c3ccccc3NC(=O)C3CCCO3)oc2C)c1 (stereo unspecified) | nt | nt | 1% | nt | nt
CSc1cccc(NS(=O)(=O)c2ccc3c(c2)oc(=O)n3C)c1 | -3% | -5% | 2% | 26µM* | -1%
Cc1ccc(NC(=S)NC2CCSc3ccccc32)cc1C (stereo unspecified) | nt | -22% | ? | 23µM* | 0%
CC(=O)c1cn(CC(=O)Nc2c(C)cccc2C)c2ccccc12 | 0% | -11% | -1% | 9.2µM* | -1%
C/C(=N\NC(=O)c1cc(-c2cccnc2)nc2ccccc12)c1ccc(O)cc1O | 0% | ? | 0% | 15µM* | 0%
O=C1/C(=C\c2ccc(Br)o2)Cc2ccccc21 | -2% | 1% | 0% | ? | 11µM*
Cc1ccc2oc(=O)c(/C=C(\O)c3ccccc3)nc2c1 | 1% | -8% | 1% | -9% | 14µM*
O=S1(=O)N=C(Oc2ccc(Cl)cc2)c2ccccc21 | nt | -4%[65.3 µM] | nt | -1%[65.3 µM] | nt
COc1cccc(CNc2ncnc3ccc(-c4c(C)noc4C)cc23)c1 | nt | -1% | 3% | 12µM* | 26%
O=C(Nc1ccc(N2CCN(C(=O)c3ccco3)CC2)cc1)c1cc(Br)ccc1Cl | nt | -15% | 9% | 23µM* | 0%
CCOC(=O)c1ccc(NC(=O)c2ccc(CN3CCc4ccccc4C3)cc2)cc1 | nt | ? | 4% | 23µM* | 0%
O=C1N/C(=C\c2nc3ccccc3s2)c2ccccc21 | 13% | nt | nt | nt | nt
CN(C)c1ccc(/C=C/c2c(Br)cnc3ccccc23)cc1 | nt | nt | 2% | nt | nt
COc1ccc(C(=O)NCC2Cc3cc(C)cc(-c4nc5ccccc5s4)c3O2)c(OC)c1OC (stereo unspecified) | nt | nt | -1% | nt | nt
SMILES | Epigenetic derep | A549 tox | PINK1 expr mod | Nrf2 block | Nrf2 ARE act
O=C(O)C(Cc1ccnc2ccccc12)=NO | nt | -2% | -4% | -6% | 5%
Nc1cc(-c2cccc(Br)c2)nn1Cc1ccccc1 | -1% | -8% | 7% | 2% | 4%
CC(=O)N1N=C(c2ccc(Br)cc2)OC1(C)CC(=O)Nc1ccccc1 (stereo unspecified) | 0% | ? | 1% | 23µM* | 1%
Nc1nc(SCC(=O)Nc2ccc(Oc3ccccc3)cc2)n[nH]1 | -2% | -6% | 0% | 1% | 0%
O=C(NC1CCCCC1)N(c1ccccc1)c1nnc(-c2cccc([N+](=O)[O-])c2)s1 | nt | nt | -1% | nt | 3.2µM*
COc1ccccc1Nc1sc(C(=O)c2ccc(C)cc2C)c(N)c1S(=O)(=O)c1ccccc1 | 2% | 0% | 4% | nt | -2%
Clc1ccc(CN(CCCNc2ncnc(NCCCc3cnc[nH]3)n2)c2ccc(Br)cn2)cc1Cl | nt | -17% | nt | ? | nt
CC(C)Cc1nnc(NC(=O)CCC(=O)N2CCN(c3ccc(Cl)cc3)CC2)s1 | nt | -8% | -1% | 18µM* | -1%
CCOc1cc(C(=O)Nc2ccc(-c3cn4cccnc4n3)cc2)cc(OCC)c1OCC | ? | -9% | 1% | ? | -1%
COc1ccc(OCc2ccc(-c3nc(C#N)c(NCc4ccccc4)o3)o2)cc1 | 1% | ? | 0% | ? | 7%
COc1cc(=O)n2c(c1C(=O)N(C)Cc1nonc1C)CCN(Cc1ccccc1F)CC2 | nt | nt | 0% | nt | nt
CC12CC(c3ccccc3O1)N(C(=O)c1ccco1)C(=S)N2c1ccc(F)cc1 (stereo unspecified) | -2% | ? | 1% | 16µM* | 0%
C[C@H]1CN([C@@H](C)CO)C(=O)c2cccc(NC(=O)Nc3ccc(C(F)(F)F)cc3)c2O[C@@H]1CN(C)C(=O)Nc1ccc(F)cc1 | nt | ? | 3% | 16µM* | -6%
O=c1[nH]nc(Cc2ccc(-c3cccc(Cl)c3)o2)c2ccccc12 | 1% | -17% | 3% | 21µM* | 5%
COc1cccc([C@@H]2Oc3ccc(Br)cc3C[C@H]2OC(=O)NS(=O)(=O)c2ccc(C)cc2)c1 | -2% | nt | nt | nt | nt
O=C1CCCC2=C1C1(CCS(=O)(=O)C1)N=C(Nc1nc3ccccc3o1)N2 (stereo unspecified) | nt | 1% | nt | ? | nt
O=C(CNC(=O)c1ccc2cc[nH]c2c1)OC(C(=O)Nc1cc(C(F)(F)F)ccc1Cl)c1ccccc1 (stereo unspecified) | nt | 2% | nt | 14% | nt
CC(=O)Nc1nc(-c2ccc3c(c2)CCN3S(C)(=O)=O)cs1 | -5% | 3% | 0% | 10% | 7%
CNc1cc(-c2ccccc2C(F)(F)F)ncn1 | nt | nt | 1% | nt | nt
Cc1ccc(NC(=O)CN2CCc3cc4c(cc3C2C)OCCCO4)cc1C (stereo unspecified) | nt | -15% | -2% | 26µM* | 0%
Cc1cccc(NC(=O)c2ccc(CNS(=O)(=O)c3ccc4c(c3)C(C)(C)C(=O)N4C)cc2)c1 | 4% | -16% | -1% | 21µM* | 0%
CCSC(=O)N1CCN(/[N+]([O-])=N/Oc2ccc([N+](=O)[O-])cc2[N+](=O)[O-])CC1 | nt | nt | 5% | nt | nt
